Laboratory results published in PubChem BioAssay (NCATS).
Results filed as inconclusive are left out. The source made the active and inactive calls. Calls come from the whole dose curve; as a rule, active = well fitted cell-killing curve with a large enough effect; inconclusive = small, poorly fitted or top-dose-only effect, or effect the other way; inactive = flat fitted curve, though single readings scatter.

How the values were obtained:
Assay in all cases: Primary qHTS to identify gynecologic anti-cancer compounds using libraries of approved drugs and bioactive compounds (AID 1345084); note: nearly all actives have a fitted effect of over 55% in size
Settings in all cases: Gynecologic cancer cell panel viability, ATPlite luminescence, 48 h; series mostly up to 57.5 µM
OV90 = system: OV90
Method in brief: (§1)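 Five-point cytotoxicity, 48 h drug exposure at 37 C, 5% CO2, on cells seeded 16 h beforehand. ATP content read by ATPlite luminescence.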

PA-1 = system: PA-1
Method in brief: as §1

SKOV3 = system: SKOV3
Method in brief: as §1

Tov-21-G = system: Tov-21-G
Method in brief: as §1

Tov112D = system: Tov112D
Method in brief: as §1
% is set by controls: 0 for no effect and ±100 for the full control effect.

Cc1cc(O)cc(Oc2cc(C)c(C(=O)O)c(O)c2)c1
inactive: Potency (OV90) | Potency (PA-1) | Potency (SKOV3) | Potency (Tov-21-G) | Potency (Tov112D)

CC1CCC2C(C)(C)C(O)CCC2(C)C12Cc1c(O)cc3c(c1O2)CN=C3N (stereo not given)
inactive: Potency (OV90) | Potency (PA-1) | Potency (SKOV3) | Potency (Tov-21-G) | Potency (Tov112D)

CN1C(=O)c2ccccc2NC(=O)[C@]12O[C@@H]2c1cccc(O)c1
inactive: Potency (OV90) | Potency (PA-1) | Potency (SKOV3) | Potency (Tov-21-G) | Potency (Tov112D)

C=C1C(OC(C)=O)C(=O)C2C(C)(C)C(OC(C)=O)CCC2(C)C1CC(OC(C)=O)/C(C)=C/COC(C)=O (stereo not given)
inactive: Potency (OV90) | Potency (PA-1) | Potency (SKOV3) | Potency (Tov-21-G) | Potency (Tov112D)

CCC(C)(O)C(O)C(=O)OCc1ccc(O[C@@H]2O[C@H](CO)[C@@H](O)[C@H](O)[C@H]2O)c(OC)c1 (stereo not given in full)
inactive: Potency (OV90) | Potency (PA-1) | Potency (SKOV3) | Potency (Tov-21-G) | Potency (Tov112D)

COC(=O)C1=C[C@@H](O)[C@@H](O)[C@H](O[C@@H]2O[C@H](COC(=O)/C=C/c3ccccc3)[C@@H](O)[C@H](O)[C@H]2O)C1
inactive: Potency (OV90) | Potency (PA-1) | Potency (SKOV3) | Potency (Tov-21-G) | Potency (Tov112D)

C=C1CCC2C(C)(CO[C@@H]3O[C@H](CO)[C@@H](O)[C@H](O)[C@H]3O)C(O)CCC2(C)C1C(=O)CC1=CCOC1=O (stereo not given in full)
inactive: Potency (OV90) | Potency (PA-1) | Potency (SKOV3) | Potency (Tov-21-G) | Potency (Tov112D)

COC1=Cc2c(nc3n(c2=O)C(C)C(=O)NC3(O)C(C)C)OC=C1 (stereo not given)
inactive: Potency (OV90) | Potency (PA-1) | Potency (SKOV3) | Potency (Tov-21-G) | Potency (Tov112D)

O=C(NCC(=O)N1CC[C@H](NC2CCC(O)(c3ccc(-c4ncccn4)cn3)CC2)C1)c1cccc(C(F)(F)F)c1 (stereo not given in full)
inactive: Potency (OV90) | Potency (PA-1) | Potency (SKOV3) | Potency (Tov-21-G) | Potency (Tov112D)

COc1ccccc1[C@@H]1C2=C(CC(C)(C)CC2=O)Nc2n[nH]c(C(F)(F)F)c21
inactive: Potency (OV90) | Potency (PA-1) | Potency (SKOV3) | Potency (Tov-21-G) | Potency (Tov112D)

CC(C)(O)c1ccc2c(c1)C(O)CC1C(C)(C(=O)O)CCCC21C (stereo not given)
inactive: Potency (OV90) | Potency (PA-1) | Potency (SKOV3) | Potency (Tov-21-G) | Potency (Tov112D)

CC(C)(O)C1CCC2(C)C3C(O)C4C(C13)C42CO (stereo not given)
inactive: Potency (OV90) | Potency (PA-1) | Potency (SKOV3) | Potency (Tov-21-G) | Potency (Tov112D)

O=C(O)c1cc(O)c2cccc(O)c2c1O[C@@H]1O[C@H](CO)[C@@H](O)[C@H](O)[C@H]1O
inactive: Potency (OV90) | Potency (PA-1) | Potency (SKOV3) | Potency (Tov-21-G) | Potency (Tov112D)

COc1ccc(/C=C/C(=O)O[C@@H]2[C@@H](O)[C@H](C)O[C@@H](OC3C4C=COC(O[C@@H]5O[C@H](CO)[C@@H](O)[C@H](O)[C@H]5O)C4C4(CO)OC34)[C@@H]2O)cc1OC (stereo not given in full)
inactive: Potency (OV90) | Potency (PA-1) | Potency (SKOV3) | Potency (Tov-21-G) | Potency (Tov112D)

CC1(C)CC[C@]2(C(=O)O[C@@H]3O[C@H](CO)[C@@H](O)[C@H](O)[C@H]3O)CC[C@]3(C)C(=CCC4[C@@]5(C)C[C@@H](O)[C@H](O)[C@@](C)(CO)C5CC[C@]43C)C2C1 (stereo not given in full)
inactive: Potency (OV90) | Potency (PA-1) | Potency (SKOV3) | Potency (Tov-21-G) | Potency (Tov112D)

OC[C@H]1O[C@@H](Oc2cc(O)cc(-c3cc4ccc(O)cc4o3)c2)[C@H](O)[C@@H](O)[C@@H]1O
inactive: Potency (OV90) | Potency (PA-1) | Potency (SKOV3) | Potency (Tov-21-G) | Potency (Tov112D)

C[C@H](NCc1ccc(OCc2ccccc2F)cc1)C(N)=O
inactive: Potency (OV90) | Potency (PA-1) | Potency (SKOV3) | Potency (Tov-21-G) | Potency (Tov112D)

CC1=C2C3OC(=O)C(C)C3(O)CCC2(C)CCC1=O (stereo not given)
inactive: Potency (OV90) | Potency (PA-1) | Potency (SKOV3) | Potency (Tov-21-G) | Potency (Tov112D)

CN[C@@H]1[C@@H](O)[C@@H](O[C@@H]2[C@@H](O)[C@H](O[C@H]3O[C@H](CN)[C@@H](O)[C@H](O)[C@H]3O)[C@@H](N)C[C@H]2NC(=O)[C@@H](O)CN)OC[C@]1(C)O
inactive: Potency (OV90) | Potency (PA-1) | Potency (SKOV3) | Potency (Tov-21-G) | Potency (Tov112D)

CC1CCC2C(C(=O)O)=CC3C(O)C(C)(C)CC123 (stereo not given)
inactive: Potency (OV90) | Potency (PA-1) | Potency (SKOV3) | Potency (Tov-21-G) | Potency (Tov112D)

CC(C)[C@H]1CCC(CO)=C[C@@H]1/C=C(\CO)C(=O)O
inactive: Potency (OV90) | Potency (PA-1) | Potency (SKOV3) | Potency (Tov-21-G) | Potency (Tov112D)

COC1CC(OC2CCC3(C)C(=CCC4C3CCC3(C)C(C(C)O)CCC43O)C2)OC(C)C1OC1OC(C)C(OC2OC(COC3OC(COC4OC(CO)C(O)C(O)C4O)C(O)C(O)C3O)C(O)C(O)C2O)C(OC)C1O (stereo not given)
inactive: activity change, negative = cytotoxicity (OV90) 3.31% [at 11.6 µM] | activity change, negative = cytotoxicity (PA-1) 5.02% [at 11.6 µM] | activity change, negative = cytotoxicity (SKOV3) 0% [at 11.6 µM] | activity change, negative = cytotoxicity (Tov-21-G) -5.94% [at 11.6 µM] | activity change, negative = cytotoxicity (Tov112D) -0.956% [at 11.6 µM]

COc1cc(NC(=O)c2ccccn2)ccc1Cl
inactive: Potency (OV90) | Potency (PA-1) | Potency (SKOV3) | Potency (Tov-21-G) | Potency (Tov112D)
